Assay results from the supplement of paper PMC4466140.

Key:
Experiment in all cases: SPOT peptide array binding signal intensity (averaged, normalized) (arbitrary units (background-subtracted, floor 0; scale differs between SH3 domains)); higher = stronger binding of the SH3 domain to the peptide
SpBzz1-D2 = biological target: SpBzz1-D2
Outline: (§1)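 GST-fused SH3 domains from four yeast species were expressed in E. coli BL21(DE3), purified on glutathione Sepharose and incubated at 10 μg/ml overnight at 4°C in TBS-based blocking buffer on cellulose membranes carrying synthetic 15-mer peptides, with cysteines replaced by serines. Bound protein was detected with anti-GST antibody, an HRP anti-mouse secondary and luminol, then imaged and quantified with Genespotter. Binding signal is the normalized, background-subtracted spot intensity averaged over replicates, in arbitrary units that differ between domains.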

SpCyk3 = biological target: SpCyk3
Outline: as §1

SpHof1 = biological target: SpHof1
Outline: as §1

SpHof1-2 = biological target: SpHof1-2
Outline: as §1

SpHof1-3 = biological target: SpHof1-3
Outline: as §1

SpHse1 = biological target: SpHse1
Outline: as §1

SpLsb1 = biological target: SpLsb1
Outline: as §1

SpLsb4 = biological target: SpLsb4
Outline: as §1

SpMyo1 = biological target: SpMyo1
Outline: as §1

SpNbp2 = biological target: SpNbp2
Outline: as §1

SpPex13 = biological target: SpPex13
Outline: as §1

SpRvs167 = biological target: SpRvs167
Outline: as §1

SpSla1-D1-D2 = biological target: SpSla1-D1-D2
Outline: as §1

SpSla1-D3 = biological target: SpSla1-D3
Outline: as §1

Binder: NENKKLPPAPTVFGL
- SPOT peptide array binding signal intensity (SpBzz1-D2): 0.25
- SPOT peptide array binding signal intensity (SpCyk3): 2.5
- SPOT peptide array binding signal intensity (SpHof1): 49.8
- SPOT peptide array binding signal intensity (SpHof1-2): 344
- SPOT peptide array binding signal intensity (SpHof1-3): 166
- SPOT peptide array binding signal intensity (SpHse1): 71.8
- SPOT peptide array binding signal intensity (SpLsb1): 0.5
- SPOT peptide array binding signal intensity (SpLsb4): ≤ 0
- SPOT peptide array binding signal intensity (SpMyo1): ≤ 0
- SPOT peptide array binding signal intensity (SpNbp2): ≤ 0
- SPOT peptide array binding signal intensity (SpPex13): ≤ 0
- SPOT peptide array binding signal intensity (SpRvs167): 0.333
- SPOT peptide array binding signal intensity (SpSla1-D1-D2): 8
- SPOT peptide array binding signal intensity (SpSla1-D3): 1.5
